This excerpt belongs to a sample that is enriched for hits.
Methyltransferases: Primary Screen for Target Class Profiling of Small Molecule Inhibitors of Methyltransferases. purified enzyme, MTase-Glo SAH luminescence; active compounds read low. calls only at 40 µM. 25,000 compounds, 3.9% hits; call rule not given here
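Each enzyme was assayed with SAM and its substrate. SAH formation detected by MTase-Glo luminescence; single-point 40 uM screen[…].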
* = called active by the depositor; i = inactive; + = active, no number; ! = a repeat was not active. % is set by controls: 0 for no effect and ±100 for the full control effect.

SMILES | Methyltransferases
CCc1cc2c(cc3n2CC(C)(C(=O)NC2CCCCCC2)N(Cc2ccc(F)cc2)C3=O)s1 (stereo not drawn) | i
CC(=O)O[C@@H]1[C@@H](OC(=O)/C=C/c2ccccc2)[C@@H](OC(C)=O)[C@H](O[C@H]2[C@@H]3C=CO[C@@H](O[C@@H]4O[C@H](CO)[C@@H](O)[C@H](O)[C@H]4O)[C@@H]3[C@@]3(CO)O[C@@H]23)O[C@H]1C | i
CCC(C)(O)C(O)C(=O)OCc1ccc(O[C@@H]2O[C@H](CO)[C@@H](O)[C@H](O)[C@H]2O)c(OC)c1 (stereo partly drawn) | i
COc1cc(C2Oc3c(OC)cc(/C=C/C(=O)OC4CC(O)(C(=O)O)CC(O)C4O)cc3C2CO)ccc1O (stereo not drawn) | +
COc1cccc(-c2ccc(C(=O)NCCNC(=O)c3ccccc3OC)cc2)c1 | i
CCCN1C(=O)c2cc3ccccc3n2CC1(C)C(=O)NC1CCCCC1 (stereo not drawn) | i
CCCc1cc2c(N3CCN(C4=NCC(C)(C)S4)CC3)ncnc2s1 | +
Cc1cc(N2C(=O)Cn3cccc3C2C(=O)NC2CCC(C)CC2)ccc1Br (stereo not drawn) | i
CC1CCN(S(=O)(=O)c2ccc3c(c2)oc(=O)n3CC(=O)NCCc2ccccc2)CC1 | i
Cc1cc2c(cc3n2CC(C)(C(=O)NC2CCCCCC2)N(c2cccc(C)c2C)C3=O)o1 (stereo not drawn) | i
Cc1coc2c1C(=O)C(=O)c1c-2ccc2c(C)cccc12 | i
Cc1ccc(CN2C(=O)c3cc4ccccc4n3CC2(C)C(=O)NCc2ccccc2)cc1 (stereo not drawn) | i
COc1ccccc1-c1cc(C(=O)NC2CC2)nn2cnnc12 | i
O=C(/C=C/c1ccc(O)cc1)O[C@@H]1C[C@@](O)(C(=O)O)C[C@@H](O)[C@@H]1O | i
O=C(CSc1nnc2n(CCc3ccccc3)c(=O)c3ccccc3n12)Nc1ccc2c(c1)OCO2 | i
CC1(C)CCC2(C(=O)OC3OC(COC4OC(CO)C(O)C(O)C4O)C(O)C(O)C3O)CCC3(C)C(=CCC4C5(C)CCC(OC6OCC(O)C(O)C6O)C(C)(C)C5CCC43C)C2C1O (stereo not drawn) | i
COc1cc(N2CCC(N)CC2)ccc1Nc1ncc(Cl)c(-c2c[nH]c3ccccc23)n1 | +
CCCn1c(=O)c2cc(Cl)ccc2n2c(SCc3ccc(C)cc3)nnc12 | i
Cc1cc2c(cc3n2CC(C)(C(=O)NC2CCCCCC2)N(c2ccc(Cl)cc2)C3=O)o1 (stereo not drawn) | i
O=C(O)Cc1ccc(O)c(O)c1 | +
CCCn1c(=O)c2ccc(C(=O)NC3CCCCC3)cc2n2c(=O)n(CC(=O)Nc3ccccc3)nc12 | i
CN1C(=O)c2cc(NC(=O)c3ccccc3Cl)ccc2N2CCN=C12 | i
CCc1cc2c(cc3n2CC(C)(C(=O)NC2CCCCCC2)N(Cc2cccc(Cl)c2)C3=O)s1 (stereo not drawn) | i
Cc1c(Cl)cccc1N1C(=O)c2cc3sccc3n2CC1(C)C(=O)NC1CCCCCCC1 (stereo not drawn) | i
C[n+]1cc2c3c(ccc2c2ccc4cc5c(cc4c21)OCO5)OCO3 | +
SMILES | Methyltransferases
C[C@@H]1CN(c2c(F)c(F)c3c(=O)c(C(=O)O)cn(C4CC4)c3c2F)C[C@H](C)N1 | i
CC(C)=CCC[C@](C)(O[C@@H]1O[C@H](CO)[C@@H](O)[C@H](O)[C@H]1O)[C@H]1CC[C@]2(C)[C@@H]1[C@H](O)CC1[C@@]3(C)CC[C@H](O)C(C)(C)C3[C@@H](O[C@@H]3O[C@H](CO)[C@@H](O)[C@H](O)[C@H]3O[C@@H]3O[C@@H](C)[C@H](O)[C@@H](O)[C@H]3O)C[C@]12C (stereo partly drawn) | i
CC1(C)CC[C@]2(C(=O)O[C@@H]3O[C@H](CO)[C@@H](O)[C@H](O)[C@H]3O)CC[C@]3(C)C(=CCC4[C@@]5(C)C[C@@H](O)[C@H](O)[C@@](C)(CO)C5CC[C@]43C)C2C1 (stereo partly drawn) | +
Nc1ccc(-c2cnc(N)c(-c3ccc(Cl)cc3)c2)cn1 | +
Cc1noc(C)c1-c1cc2c(cc(C)n2C)c(N2CCN(c3ccccn3)CC2)n1 | i
CC(C)n1c(=O)c2ccc(C(=O)NC3CCCCC3)cc2n2c(=O)n(Cc3ccc(F)cc3)nc12 | i
COc1cccc(S(=O)(=O)N2CCCC(c3nnnn3C)C2)c1 (stereo not drawn) | i
CCCn1c(=O)c2ccc(Cl)cc2n2c(=O)n(CC(=O)Nc3cc(C)cc(C)c3)nc12 | i
CSc1ccc(CN2C(=O)c3cc(-c4ccccc4)nn3CC2(C)C(=O)NCc2ccccc2)cc1 (stereo not drawn) | i
Fc1ccc(C(OCCCc2cnc[nH]2)c2ccc(F)cc2)cc1 | +
Cc1ccc(CN2C(=O)c3cc4ccccc4n3CC2(C)C(=O)NC2CCCCC2)cc1 (stereo not drawn) | i
O=c1[nH]c2ccc(S(=O)(=O)NCc3ccccc3Cl)cc2[nH]1 | i
C[C@H]1[C@@H]2[C@@H](O)C([C@H](C)C(=O)NC3CCCCC3)CC[C@@]2(C)CC[C@@H]1NC(=O)C1CCCCC1 (stereo partly drawn) | i
O=C(O)c1cc(-c2cccc(CO)c2)cc(S(=O)(=O)NC2CCCC2)c1 | i
CN1C(=O)c2cc(C(=O)NCCC3=CCCCC3)nn2CC1(C)C(=O)NC1CCCCCC1 (stereo not drawn) | i
CC1(C(=O)NCc2ccc(F)cc2)Cn2cnc(C(=O)NCc3ccccc3F)c2C(=O)N1C1CC1 (stereo not drawn) | i
O=C(CSc1nnc2n(Cc3ccccc3)c(=O)c3ccccc3n12)NC1CCCCC1 | i
c1ccc2c(Oc3nc(Nc4ccc(N5CCOCC5)cc4)c4ncn(C5CCCCC5)c4n3)cccc2c1 | +
CCCC1c2ccc(C)n2CCN1C(=O)Nc1ccc(C)c(Cl)c1 (stereo not drawn) | i
CCN(CC)c1ccc2c(O)c(C=Nc3ccc(CC(=O)O)c(-c4c5c(nc6ccccc46)CCC(C(=O)NN)C5)c3)c(=O)oc2c1 (stereo not drawn) | +
COc1ccc(OC)c(S(=O)(=O)N2CCC([C@H]3[C@@H](OC)C(=O)N3C(C)C)CC2)c1 | i
COC(=O)c1cc2n(n1)CC(C)(C(=O)NC1CCCCC1)N(c1ccc(F)cc1C)C2=O (stereo not drawn) | i
COc1ccc(CNC(=O)CCc2nnc3n(CCC(C)C)c(=O)c4ccccc4n23)cc1 | i
COc1ccc(Cl)cc1N1C(=O)CSc2c(c3ccccc3n2C)C1C(=O)NCCCOC(C)C (stereo not drawn) | i
Cc1ccc(C)c(S(=O)(=O)c2nnn3c2nc(NCCc2c[nH]c4ccccc24)c2ccccc23)c1 | i
SMILES | Methyltransferases
COc1cccc(C(=O)Cn2nc3n(C)c(=O)c4ccc(C(=O)NC5CCCCC5)cc4n3c2=O)c1 | i
Oc1cc(O)cc(/C=C/c2ccc(O)c(O)c2)c1 | +
Cc1cccc(N2CCN(C(=O)c3ccc4c(=O)[nH]c5c(C(=O)NC(C)C)sc(=S)n5c4c3)CC2)c1C | +
O=c1cc(O)cc(/C=C/c2ccc(O)c(O)c2)o1 | +
COC[C@@H]1CN(S(=O)(=O)c2ccccc2C)C[C@H]1c1nc(C)no1 | i
COc1cc(N2CCOCC2)ccc1Nc1ncc(F)c(Nc2ccccc2NS(C)(=O)=O)n1 | +
C[C@@H]1O[C@@H](OC[C@H]2O[C@@H](OCc3ccccc3)[C@H](O)[C@@H](O)[C@@H]2O)[C@H](O)[C@H](O)[C@H]1O | +
Cc1ccc(Cn2c(=O)c3ccc(C(=O)NCC(C)C)cc3n3c(=O)n(Cc4cccc(F)c4)nc23)cc1 | i
Oc1ccc(CC2NCCc3cc(O)c(O)cc32)cc1 (stereo not drawn) | i
CCCn1c(=O)c2ccccc2n2c(SCc3ccccc3)nnc12 | i
Cc1noc2c(NCCN3CCOCC3)cc(-c3ccsc3)nc12 | i
Fc1ccccc1CN1CCCC2(CCN(c3cnccn3)C2)C1 (stereo not drawn) | i
CCCn1c(=O)c2ccc(C(=O)NC3CCCCC3)cc2n2c(SCC(=O)c3ccc(C)cc3)nnc12 | i
CCCN1C(=O)c2ccccc2CC1(C)C(=O)NC1CCCCCC1 (stereo not drawn) | i
CC1(C(=O)NCc2ccccc2)Cn2nc(-c3ccccc3)cc2C(=O)N1c1ccc(Cl)cc1 (stereo not drawn) | i
